According to PubChem BioAssay (NCI):
“And” between values parts separate entries of the source, which are not always exact repeats. Equal entries are not always repeated. This is part of a sample that, as a whole, favours compounds with a hit. Of some 83,000 tested, about 20% had one in any assay.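 Results are percent growth after 48 hours of single-concentration exposure. 100 means growth as in untreated cells, lower positive values show inhibition; negative values down to -100 show cell death.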

Assays:
Experiment in all cases: NCI-60 one-dose screen, 48 h (100 = growth as untreated, 0 = no growth, -100 = all killed)
Details in all cases: 10 µM unless noted; active = growth percent below 10; inactive = the rest
NCI-H226 lung = test system: NCI-H226 lung
NCI-H322M lung = test system: NCI-H322M lung
HOP-62 NSCLC = test system: HOP-62 NSCLC
NCI-H460 lung = test system: NCI-H460 lung
HOP-92 NSCLC = test system: HOP-92 NSCLC
NCI-H522 lung = test system: NCI-H522 lung
A549/ATCC NSCLC = test system: A549/ATCC NSCLC
786-0 renal = test system: 786-0 renal
COLO 205 colon = test system: COLO 205 colon
DU-145 prostate = test system: DU-145 prostate
K-562 leukemia = test system: K-562 leukemia
MALME-3M melanoma = test system: MALME-3M melanoma
MDA-MB-231 breast = test system: MDA-MB-231 breast
RXF 393 renal = test system: RXF 393 renal
SF-268 CNS = test system: SF-268 CNS
SF-295 CNS = test system: SF-295 CNS
SF-539 CNS = test system: SF-539 CNS
UACC-257 melanoma = test system: UACC-257 melanoma
M14 melanoma = test system: M14 melanoma
NCI-H23 lung = test system: NCI-H23 lung

Measured: growth

CC1CCCC(=O)O1 (stereo not given)
inactive: NCI-H226 lung 93.3% and 101% | NCI-H322M lung 106% | HOP-62 NSCLC 94.3% and 96.5% | NCI-H460 lung 104% and 112% | HOP-92 NSCLC 91.8% | NCI-H522 lung 86.3% and 104% | A549/ATCC NSCLC 108% and 97.9% | 786-0 renal 92.6% and 93.3% | COLO 205 colon 107% and 122% | DU-145 prostate 106% and 107% | K-562 leukemia 104% and 108% | MALME-3M melanoma 104% | MDA-MB-231 breast 103% and 111% | RXF 393 renal 101% and 112% | SF-268 CNS 102% and 111% | SF-295 CNS 99.5% and 102% | SF-539 CNS 100% and 94.7% | UACC-257 melanoma 104% and 98.9% | M14 melanoma 101% and 105%

Clc1ccc(NC(Nc2ccc(Cl)cc2)C(Cl)(Cl)Cl)cc1
inactive: NCI-H23 lung 78.1% and 96.5% | NCI-H322M lung 81.4% and 104% | HOP-62 NSCLC 61.3% and 86.3% | NCI-H460 lung 93.9% and 105% | NCI-H522 lung 71.2% and 72.1% | A549/ATCC NSCLC 80.9% and 92.3% | 786-0 renal 68.5% and 93.6% | COLO 205 colon 129% and 101% | DU-145 prostate 112% and 100% | K-562 leukemia 17.7% and 43.8% | MALME-3M melanoma 101% and 114% | MDA-MB-231 breast 87.3% and 116% | RXF 393 renal 111% and 113% | SF-268 CNS 87.7% and 90.5% | SF-295 CNS 90.3% and 97% | SF-539 CNS 110% and 100% | UACC-257 melanoma 90.1% and 99.6% | M14 melanoma 71.1% and 82.3%

CCN(CC)CCCC(C)N(Cc1ccccc1)CC(O)c1ccc(Cl)cc1 (stereo not given)
inactive: NCI-H226 lung 98.9% and 110% | NCI-H322M lung 114% and 98% | HOP-62 NSCLC 97.3% and 92.8% | NCI-H460 lung 101% and 116% | HOP-92 NSCLC 71.7% and 95.2% | NCI-H522 lung 107% and 89.8% | A549/ATCC NSCLC 103% and 96.7% | 786-0 renal 108% and 96.8% | COLO 205 colon 103% and 111% | DU-145 prostate 109% and 106% | K-562 leukemia 100% and 106% | MALME-3M melanoma 103% | MDA-MB-231 breast 114% and 105% | RXF 393 renal 101% and 106% | SF-268 CNS 102% and 100% | SF-295 CNS 103% and 96% | SF-539 CNS 111% and 95.9% | UACC-257 melanoma 102% and 105% | M14 melanoma 109% and 104%

CCc1c(CC(=O)O)c2cc(C)ccc2n1Cc1ccc(Cl)cc1
inactive: NCI-H226 lung 94.9% and 97.8% | NCI-H322M lung 76.3% and 280% | HOP-62 NSCLC 94.7% and 70.2% | NCI-H460 lung 103% and 95.8% | HOP-92 NSCLC 88% and 91.7% | NCI-H522 lung 85% and 81.5% | A549/ATCC NSCLC 89.1% and 87.3% | 786-0 renal 106% and 47% | COLO 205 colon 123% | DU-145 prostate 106% and 105% | K-562 leukemia 152% | MALME-3M melanoma 95.1% and 200% | MDA-MB-231 breast 110% and 100% | RXF 393 renal 76.8% | SF-268 CNS 96.3% and 99.4% | SF-295 CNS 91.6% and 84.9% | SF-539 CNS 97.4% and 90.2% | UACC-257 melanoma 87.7% | M14 melanoma 101% and 85.4%
